This is a sample that favours compounds with a hit; in the whole collection about 2.8% have one here.
Pol beta inh – DNA polymerase beta (human) inhibition. P06746. Pol beta primer extension/strand displacement, fluorescence kinetic. Potency, µM (titrated, usually from 114 µM), for inactives: at the top dose activity change, negative = inhibition, actives largely listed as inhibitors. 1.3% of 340,000 active; also: potency is read from the fitted curve at half-maximal effect; % is scaled to controls: 0 for no effect and ±100 for the full control effect
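Pol beta (10 nM) was preincubated with compound for 15 min at room temperature. The reaction was then started with 50 nM substrate and read immediately and after a further 10 min at room temperature.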
Pol iota inh – inhibitors of human DNA polymerase iota; AID 588590; Pol iota fluorescent replication assay, 10 min; Q9UNA4; Potency, µM (titrated, usually from 115 µM), without a hit: top-dose activity, negative = inhibition, hits mostly inhibitors; 1% of 390,000 active; also: potency is read from the fitted curve at half-maximal effect
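Fluorescent replication assay read twice, at 0 min and 10 min after adding 50 nM (final) substrate. Enzyme (10 nM) and compounds were first incubated 15 min at room temperature; enzyme-free buffer wells were negative controls.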
WRN inhibitor – WRN helicase (human) inhibition. 0.46% of 360,000 active. AID 651768. Q14191. Potency, µM (titrated, usually from 114 µM), inactives show top-dose activity change, negative = inhibition, usual class: inhibitors. WRN helicase unwinding, fluorescent forked duplex, kinetic; also: potency is read from the fitted curve at half-maximal effect; % is scaled to controls: 0 for no effect and ±100 for the full control effect; nearly all actives have a fitted effect of over 55% in size
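Screening of the MLSMR collection measured strand separation of a quenched forked DNA duplex (100 nM) by 20 nM WRN with 2 mM ATP, all final. Compounds were preincubated with enzyme 15 min at room temperature.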
Pol kappa inh – inhibitors of human DNA polymerase kappa; Q9UBT6; Potency, µM (doses to about 107 µM), for the others: at the top dose activity, negative = inhibition, usual class: inhibitors; AID 588579; 0.53% of 400,000 active; purified Pol kappa, fluorescent DNA synthesis assay, 10 min; also: potency is read from the fitted curve at half-maximal effect; % is scaled to controls: 0 for no effect and ±100 for the full control effect
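Enzyme at 10 nM met test compounds for 15 min at room temperature. Substrate addition (50 nM final) began the reaction, which was monitored by fluorescence at 0 and 10 min.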
POLH inh – DNA polymerase eta (human) inhibition; 1.2% of 390,000 active; recombinant Pol eta, fluorescent DNA replication assay; Potency, µM (highest dose often 114 µM), for the others: at the highest dose activity change, negative = inhibition, actives largely listed as inhibitors; Q9Y253; AID 588591; also: potency is read from the fitted curve at half-maximal effect; % is scaled to controls: 0 for no effect and ±100 for the full control effect
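Pol eta (10 nM) was preincubated with compounds for 15 min at room temperature, after which fluorescent replication substrate (50 nM final) was added to start the reaction. Fluorescence was read kinetically at 0 and 10 min.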
PI5P4K alpha inh – PI5P4K alpha (human) kinase inhibition; PI5P4Kalpha enzyme, ADP-Glo luminescence, 60 min; active compounds read low; max response, %; 1.2% of 330,000 active; AID 652105; active = max response of -50% or lower; inconclusive = between -30% and -50%; inactive = -30% or higher; also: value at the top dose of about 77 µM; % is scaled to controls: 0 for no effect and ±100 for the full control effect
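qHTS, 1536-well: enzyme/substrate mix, compound by pin tool, 5 microM ATP final; RT 60 min; ADP-Glo reagents 1 (45 min) then 2 (30 min); luminescence.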
ADP-Glo counter – interferes with ADP-Glo detection without enzyme present | shares compounds with PI5P4K alpha inh | ADP-Glo detection counter-screen, luciferase luminescence, no enzyme | Potency, µM (series often up to 76.9 µM), for the others: top-dose activity change, negative = inhibition, usual class: inhibitors | 1,100 tested, under 10 active
Starred values were filed as active, the others as inactive; [ ] = remark or other dose. Unless noted, calls follow the shape of the dose curve; as a rule, active = well fitted curve in the direction sought with a large enough effect; inconclusive = small, poorly fitted or top-dose-only effect, or another doubt; inactive = no such curve, though single readings can be large; an effect the other way counts as inactive or inconclusive.

For CC1(OC(=O)CCc2ccccc2)C(=O)C=C2C=C(c3ccc(C#N)cc3)N(Cc3ccco3)C=C2C1=O (stereo unspecified) the results were Pol beta inh -5%, Pol iota inh inconclusive, WRN inhibitor -3%, Pol kappa inh -27%, POLH inh inconclusive, PI5P4K alpha inh -53* and ADP-Glo counter 3%.
For Cc1ccc(N=c2oc3cc(O)ccc3cc2C(N)=O)cc1 the results were Pol beta inh -6%, Pol iota inh -2%, WRN inhibitor -5%, Pol kappa inh -8%, POLH inh inconclusive, PI5P4K alpha inh -52* and ADP-Glo counter -2%.
`CCc1ccccc1NC(=O)CSc1nc(-c2ccccc2OC)nc2c1Cc1c(CO)cnc(C)c1O2` gave Pol beta inh inconclusive, Pol iota inh 4%, Pol kappa inh -10% and POLH inh 5%.
Screening c1coc(CNc2nc(NCc3ccco3)c3ccccc3n2)c1 returned Pol iota inh 18% and Pol kappa inh -7%.
`COc1ccc(C(=O)n2nc(-c3ccco3)nc2NCc2cccs2)cc1` gave Pol beta inh -1%, Pol iota inh -3%, Pol kappa inh 4% and POLH inh -21%.
O=C(COc1ccccc1Br)Nc1ccc2c(c1)OCCCO2 was read as Pol beta inh 39%, Pol iota inh 83%, WRN inhibitor -7%[57.1 µM], Pol kappa inh -22%, POLH inh -14% and PI5P4K alpha inh -3.
Cc1[nH]n(-c2ccc(F)cc2)c(=O)c1C=Nc1ccc(S(=O)(=O)N(C)C)cc1 was read as Pol beta inh 7%, Pol iota inh 12%, WRN inhibitor -11%, Pol kappa inh -13%, POLH inh -1% and PI5P4K alpha inh 0.
CCCn1c(N)c(N(CCOC)C(=O)c2cc(-c3ccco3)nc3ccccc23)c(=O)[nH]c1=O was read as Pol beta inh 45µM*, Pol iota inh 56µM*, WRN inhibitor -10%, Pol kappa inh -38%, POLH inh inconclusive, PI5P4K alpha inh -52* and ADP-Glo counter -6%.
`CCC(C)c1nc2ccsc2c(N2CCOC2=O)c1-c1ccccc1` (stereo unspecified) gave Pol iota inh 8%, WRN inhibitor -6%, Pol kappa inh 0%, POLH inh -9%, PI5P4K alpha inh -54* and ADP-Glo counter 2%.
`Cc1ccc(C)c2[nH]c(=O)c(CCNC(=O)c3ccc(S(=O)(=O)N4CCOCC4)cc3)cc12` gave Pol beta inh inconclusive, Pol iota inh 7%, WRN inhibitor -14%, Pol kappa inh 1%, POLH inh -12%, PI5P4K alpha inh -57* and ADP-Glo counter -7%.
Screening O=C(O)COc1cccc2c1CCC=C2CCO/N=C(\c1ccccc1)c1cccnc1 returned Pol kappa inh 14%[60.1 µM].
`CN(C(=O)CSc1nncn2c1cc1occc12)c1ccccc1` gave Pol beta inh 8%, Pol iota inh 21%, Pol kappa inh -6% and POLH inh -10%.
`Cc1cc(C(=O)OCC(=O)Nc2c(F)cccc2F)c(C)n1-c1ccccc1` gave Pol beta inh -21%, Pol iota inh 5%, WRN inhibitor inconclusive, Pol kappa inh -1%, POLH inh -5%, PI5P4K alpha inh -75* and ADP-Glo counter -5%.
For COc1ccc(S(=O)(=O)NC(=O)C2(C)CCN2C(=O)CCC2CCCC2)cc1OC (stereo unspecified) the results were WRN inhibitor 10% and PI5P4K alpha inh -12.
`COc1ccccc1CNc1nc(NCc2ccc(C)cc2C)c2sccc2n1` gave WRN inhibitor -1% and ADP-Glo counter -6%.
`COc1ccc(Nc2nc(N)c(C(=O)c3ccc(F)cc3)s2)cc1` gave Pol beta inh 5%, Pol iota inh 15%, WRN inhibitor 0%, Pol kappa inh -11%, POLH inh -29%, PI5P4K alpha inh -54* and ADP-Glo counter 1%.
For Cc1cc(C)c(NC(=O)CO/N=C2\CCCc3nonc32)c(C)c1 the results were Pol beta inh 9%, Pol iota inh 126%, WRN inhibitor 7%, Pol kappa inh 0%, POLH inh -12% and PI5P4K alpha inh 7.
Screening CC1=NNC(=O)/C1=C\c1cn(-c2ccccc2)nc1-c1cccs1 returned Pol beta inh 18%, Pol iota inh inconclusive, WRN inhibitor -9%, Pol kappa inh -9%, POLH inh -16% and PI5P4K alpha inh -28.
CCCCN(C(=O)c1ccc(S(=O)(=O)N(C)c2ccccc2)cc1)c1c(N)n(CCC)c(=O)[nH]c1=O was read as Pol iota inh 7%, WRN inhibitor -4%, Pol kappa inh -5%, POLH inh -10% and PI5P4K alpha inh 1.
CC(=O)N(c1ccccc1C)C1CCCC1 was read as Pol beta inh 6%, Pol iota inh 30%, WRN inhibitor -15%[57.1 µM], Pol kappa inh 5%, POLH inh -17% and PI5P4K alpha inh -8.
`Cc1cccc(NC(=O)CSc2nc3[nH]c(=O)cc(O)c3s2)c1` gave Pol iota inh inconclusive, WRN inhibitor -23%, Pol kappa inh -5%, POLH inh inconclusive, PI5P4K alpha inh -53* and ADP-Glo counter 6%.
Screening O=C(NCCc1ccco1)c1cc(COc2cccc(C(F)(F)F)c2)on1 returned Pol beta inh 0%, Pol iota inh 33%, WRN inhibitor -10%, Pol kappa inh -4%, POLH inh -26% and PI5P4K alpha inh 7.
`Cc1ccc(SCC(=O)Nc2ccc(S(=O)(=O)Nc3nccs3)cc2)cc1` gave Pol beta inh -23%, Pol iota inh inconclusive, WRN inhibitor -21%, Pol kappa inh -24%, POLH inh inconclusive and PI5P4K alpha inh -19.
`Cc1nnc(SCC(=O)N2N=C(c3ccc(Cl)cc3)CC2c2ccco2)[nH]c1=O` (stereo unspecified) gave Pol beta inh 20µM*, Pol iota inh inconclusive, WRN inhibitor inconclusive, Pol kappa inh 50µM*, POLH inh inconclusive, PI5P4K alpha inh -64* and ADP-Glo counter 1%.
Screening CCN1CCN(Cc2ccc(NC(=O)c3ccc(C)c(NC(=O)c4csc(-c5ccncc5)n4)c3)cc2C(F)(F)F)CC1 returned Pol beta inh inconclusive, Pol iota inh inconclusive, WRN inhibitor -5%, Pol kappa inh 15%, POLH inh -17%, PI5P4K alpha inh -65* and ADP-Glo counter 4%.
